Screening data as filed in PubChem.
S1P2 blocker = blocks the human S1P2 receptor | O95136 | AID 736 | actives 0.21% (n = 97,000) | cell-based S1P2 antagonist assay, inhibition at 5 uM | inhibition, % at 5 µM; in the data active means inhibition above about 45%;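 further: CRE beta-lactamase reporter cells expressing human S1P2 stimulated with S1P; 0% = agonist at EC80 alone and 100% = agonist plus reference antagonist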
Target sequence (O95136 whole entry, looked up): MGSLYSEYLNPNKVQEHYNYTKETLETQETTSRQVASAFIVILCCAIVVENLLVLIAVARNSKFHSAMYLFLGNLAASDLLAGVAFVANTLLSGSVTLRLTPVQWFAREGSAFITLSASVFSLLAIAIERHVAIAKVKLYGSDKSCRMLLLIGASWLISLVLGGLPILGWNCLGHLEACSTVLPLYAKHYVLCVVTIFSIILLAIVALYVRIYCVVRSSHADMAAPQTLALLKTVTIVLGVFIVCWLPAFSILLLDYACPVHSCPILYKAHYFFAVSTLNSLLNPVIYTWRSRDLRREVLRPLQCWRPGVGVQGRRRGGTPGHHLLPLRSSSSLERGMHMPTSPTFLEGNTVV
GALR2 antag = GALR2 (human) receptor antagonism; O43603; GALR2-expressing cells, antagonist mode; inhibition, % at 4 µM; actives 0.39% (n = 140,000); AID 828; in the data active means inhibition above about 27%;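 further: cells stimulated with galanin 1-16 at roughly its EC80; 0% = agonist challenge control and 100% = basal control without agonist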
S1P2 agonist = activates the human S1P2 receptor | O95136 | S1P2-expressing cell line, agonist reporter read-out | activation, % at 4.5 µM | actives 0.46% (n = 97,000) | AID 729; in the data active means activation above about 16%;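 further: 0% = vehicle low control and 100% = maximal reference agonist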
GALR2 ag = activates the human galanin receptor 2. O43603. GALR2-expressing cells, agonist activation read-out. activation, % (concentration not given with the values). actives 0.48% (n = 140,000); in the data active means activation above about 5%, passing the limit was not always enough;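 further: 0% = vehicle buffer wells and 100% = reference agonist at full effect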
GALR2 agon conf = confirmation of human galanin receptor 2 (GALR2) agonists; shares compounds with GALR2 ag; GALR2-expressing cells, agonist activation; activation, % at 5.6 µM; actives 10% (n = 460); AID 864; in the data active means activation above about 8.4%;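 further: 0% = buffer-only vehicle wells and 100% = full reference agonist response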
BLA activ ctr = counter-screen for GALR2 agonists: beta-lactamase reporter activators | shares compounds with GALR2 ag | CHO NFAT-bla reporter, beta-lactamase FRET activation | activation, % at 5.6 µM | actives 10% (n = 460) | AID 865;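 active means activation above the screen-wide mean activation plus 3 SD, cut at about 8% in these data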;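 further: 0% = DMSO with PBS wells and 100% = thapsigargin positive control wells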
* = called active by the depositor; / = no result given. Sampled rows, rich in hits. Any-hit rate of the full collection: about 1.1%.

SMILES | S1P2 blocker | GALR2 antag | S1P2 agonist | GALR2 ag | GALR2 agon conf | BLA activ ctr
Cc1cc2c(C)cc(=O)oc2c2c1NCCC2 | -23 | -8 | 15 | 13* | 1 | 4
Nc1c(C(=O)c2ccccc2)sc2snc(SCC(=O)c3ccccc3)c12 | 15 | 0 | -8 | 79* | -2 | -3
CCCCNC(=O)COC(=O)c1cc(C)nc2ccccc12 | -2 | -7 | -3 | -1 | / | /
CCNC(=S)SCCOc1ccc(C)cc1 | / | -4 | / | -1 | / | /
O=c1[nH]c2ccccc2nc1-c1cccs1 | -11 | 4 | 15 | 12* | 1 | 4
Fc1c(F)c(C(F)(F)F)c(F)c(F)c1N/N=C\c1cccs1 | 5 | 1 | 0 | 31* | 7 | 6
O=C(CN1CCN(C/C=C/c2ccccc2)CC1)Nc1cc([N+](=O)[O-])ccc1Cl | / | 9 | / | -1 | / | /
O=C(Nc1ccccc1-c1ccccc1)c1ccc(Br)o1 | -20 | -12 | 2 | 13* | 0 | -1
CCOC(=O)N1CCN(C(=O)c2ccc3c(=O)n(CCc4ccccc4)c(=S)[nH]c3c2)CC1 | 7 | -12 | -4 | 11 | 0 | 0
COC(=O)c1sccc1NC(=O)CN(C)NS(=O)(=O)c1ccc(F)cc1 | -53 | 11 | -3 | 10 | -1 | -1
Cc1nc(-c2cccc(S(=O)(=O)N3CCCC(C)C3)c2)cs1 (stereo not drawn) | 8 | -1 | -6 | 27* | 0 | -1
Cc1ccc(S(=O)(=O)c2c(N)n(/N=C/c3ccco3)c3nc4ccccc4nc23)cc1 | -9 | -10 | -5 | -1 | / | /
CC(C)(C)c1ccc(-c2nnc(SCCN3C(=O)c4ccccc4C3=O)o2)cc1 | -18 | 2 | -8 | -2 | / | /
CSc1ccccc1NC(=O)CN(C)CC(=O)Nc1ccc(Cl)cc1F | / | 4 | / | -1 | / | /
COc1ccc(C2=NOC(C(=O)NCc3ccc(F)cc3)C2)cc1OC (stereo not drawn) | -14 | 8 | 2 | 10 | 1 | -1
CCOC(=O)c1c(NC(=O)C2=C(C)NC(=S)NC2c2ccc(CC)cc2)sc(C)c1C (stereo not drawn) | / | -2 | / | 9.5* | 4 | 4
CCOC(=O)N1CCN(C(=O)C2CCN(S(=O)(=O)c3c(C)cc(C)cc3C)CC2)CC1 | 6 | 0 | -2 | 18* | -1 | -3
O=C(CC12CC3CC(CC(C3)C1)C2)Nc1cccc2ncccc12 | -7 | -8 | -3 | 23* | 0 | -1
CNC(=O)c1cc2c(=O)n3cc(C)ccc3nc2n(C(C)C)c1=N | -18 | 0 | 18* | 16* | / | /
Cc1nn(-c2ccccc2)c2c1C(c1ccc([N+](=O)[O-])cc1)N1C(=N2)C(=O)Nc2ccccc21 (stereo not drawn) | / | 4 | / | 0 | / | /
Cc1ccc2nc(SCC(=O)N(CC(C)C)c3c(N)n(CC(C)C)c(=O)[nH]c3=O)[nH]c2c1 | -14 | -6 | 3 | 40* | -1 | -2
CN1C(=O)c2ccc(NC(=O)c3ccc(N4CCCCC4)c([N+](=O)[O-])c3)cc2C1=O | / | -8 | / | -1 | / | /
O=C(O)c1ccc(/C=N/N2CCN(Cc3ccccc3)CC2)cc1 | / | -2 | / | 0 | / | /
O=c1oc(-c2ccc(Br)o2)nc2ccccc12 | -34 | -2 | 0 | -1 | / | /
Cc1ccc(CNC(=O)CCNC(=O)c2ccc(Br)o2)cc1 | -4 | -14 | -2 | 28* | -1 | -2
SMILES | S1P2 blocker | GALR2 antag | S1P2 agonist | GALR2 ag | GALR2 agon conf | BLA activ ctr
O=C(Nc1cccc(C(F)(F)F)c1)c1cc(-c2ccc(F)cc2)on1 | 6 | 1 | -7 | 9 | 0 | -2
COc1ccccc1NS(=O)(=O)c1cccc(NC(=O)Cc2cccs2)c1 | / | 4 | / | 0 | / | /
OCCN1CCN(c2cc(-c3ccccc3)c3ccccc3n2)CC1 | / | 10 | / | 0 | / | /
COCCN1C=C(C(=O)OC)C(c2cc(Br)c(OC)c(OC)c2)C(C(=O)OC)=C1 | -23 | 6 | 10 | 10 | 1 | 4
CC1Cc2ccccc2N1C(=O)CSc1nnc(Cc2ccccc2)n1CCc1ccccc1 (stereo not drawn) | 1 | 8 | -2 | -1 | / | /
Oc1ccccc1/C=N/Nc1ccnc(SCc2ccccc2)n1 | / | 3 | / | 23* | 4 | 0
C=CCn1c(N)c(C(=O)Nc2cccc(C)c2)c2nc3ccccc3nc21 | -50 | -7 | 52* | 14* | / | /
O=C(O)CN1C(=O)C2(OCCCO2)c2ccccc21 | -20 | -4 | -3 | 8 | 0 | -2
Cc1cccc(C(=O)NC2CCN(C(=O)N3CCOCC3)CC2)c1 | 6 | -4 | 0 | 1 | / | /
Cc1ccc(-n2nc3cc(C)c(N)cc3n2)cc1 | -17 | 9 | 3 | 10 | 2 | 4
Cc1ccc(C(C)C)c(OCC(=O)Nc2ccc(Cl)cn2)c1 | -12 | 0 | -1 | 2 | / | /
COc1ccc(N=Cc2c(O)[nH]c3ccccc23)cc1 | -3 | 10 | -7 | -2 | / | /
COc1cc(NC(=O)COC(=O)CSc2cc(C)ccc2C)c(C)cc1[N+](=O)[O-] | / | -10 | / | -1 | / | /
COCc1nnc(NC(=O)C(C)C)s1 | -9 | -1 | 3 | 136* | -1 | 0
COc1ccc(N(CC(=O)NCc2cccs2)S(=O)(=O)c2c(C)nn(C)c2C)cc1 | -16 | -4 | -2 | 17* | 0 | -1
CCOC(=O)N1CCN(C(=O)c2ccc(NC(C)=O)cc2)CC1 | 11 | 9 | -11 | -1 | / | /
CCOc1ccc(N(CC(=O)Nc2ccccc2C(=O)N2CCOCC2)S(=O)(=O)c2ccc(F)cc2)cc1 | / | 1 | / | -1 | / | /
COc1ccc(C2CC(c3cccs3)=NN2c2ccc(C=O)cc2)cc1 (stereo not drawn) | / | 6 | / | 29* | 15* | 32*
CSc1ccccc1OC1CCN(Cc2ccccc2)CC1 | / | 14 | / | -1 | / | /
O=C(COC(=O)COc1ccc(Br)cc1)Nc1cccnc1Cl | / | -16 | / | 34* | -1 | -1
COC(=O)c1ccc2nc(C)c(C)nc2c1 | -1 | -9 | -5 | -2 | / | /
Cc1noc(C)c1C1(O)CCCCCCCCCCC1 | / | -11 | / | 0 | / | /
CSC1=NC2(CC(c3ccccc3)Oc3cc(O)ccc32)CC(C)(C)N1 (stereo not drawn) | -15 | -20 | 1 | 20* | 9.2* | 78*
COc1ccc(C2CC(c3cccs3)=NN2C(=O)c2ccc(Br)o2)cc1 (stereo not drawn) | / | -4 | / | 1 | / | /
Cc1ccc(/C=C2\C(=O)Nc3ccccc32)o1 | / | 1 | / | -1 | / | /
C=CCNCCCCOc1ccc(Br)cc1C | / | 7 | / | -1 | / | /
CCOc1cc(NC(=O)C2CCCCC2)c(OCC)cc1NC(=O)c1ccco1 | -26 | -13 | -3 | 32* | 0 | 0
COc1ccc2[nH]c3c(c2c1)CCn1c-3nc2ccccc2c1=O | / | 11 | / | 8.7* | 0 | -1
Cc1ccc(S(=O)(=O)Cn2nnnc2C(c2ccccc2)N2CCN(c3ccccc3)CC2)cc1 (stereo not drawn) | -2 | 18 | -11 | 29* | -1 | -4
